Test results from PubChem BioAssay (NCI).
This is part of a sample that, as a whole, favours compounds with a hit. Of some 83,000 tested, about 20% had one in any assay.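 Assay: single dose, 48 h. Readout: percent growth (0 = no net growth; negative = cell death). Active: <10.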 Values without a mark were called inactive. Activity calls are given as the source filed them.

Tests used:
Assay in all cases: NCI-60 one-dose screen, 48 h (100 = growth as untreated, 0 = no growth, -100 = all killed)
Conditions in all cases: 10 µM unless noted
RPMI-8226 leukemia = system: RPMI-8226 leukemia
OVCAR-8 ovarian = system: OVCAR-8 ovarian
OVCAR-5 ovarian = system: OVCAR-5 ovarian
OVCAR-4 ovarian = system: OVCAR-4 ovarian
SK-OV-3 ovarian = system: SK-OV-3 ovarian
IGROV1 ovarian = system: IGROV1 ovarian
OVCAR-3 ovarian = system: OVCAR-3 ovarian
HS 578T breast = system: HS 578T breast
NCI/ADR-RES ovarian = system: NCI/ADR-RES ovarian
T-47D breast = system: T-47D breast
BT-549 breast = system: BT-549 breast
MDA-MB-435 melanoma = system: MDA-MB-435 melanoma
SW-620 colon = system: SW-620 colon
MCF7 breast = system: MCF7 breast
HCT-116 colon = system: HCT-116 colon
HCC-2998 colon = system: HCC-2998 colon
KM12 colon = system: KM12 colon

CCCCCCCCCCCCCCCCCCNC(=O)[C@H]1CSC(c2cccs2)N1 (some centres undefined)
growth (RPMI-8226 leukemia): -51.1% (active)
growth (OVCAR-8 ovarian): -23% (active)
growth (OVCAR-5 ovarian): -54.1% (active)
growth (OVCAR-4 ovarian): 42.2%
growth (SK-OV-3 ovarian): 39.7%
growth (IGROV1 ovarian): 2.04% (active)
growth (OVCAR-3 ovarian): -17.3% (active)
growth (HS 578T breast): -31.7% (active)
growth (NCI/ADR-RES ovarian): -45.3% (active)
growth (T-47D breast): -65.7% (active)
growth (BT-549 breast): -77.4% (active)
growth (MDA-MB-435 melanoma): -90.3% (active)
growth (SW-620 colon): -65.5% (active)
growth (MCF7 breast): -70.6% (active)
growth (HCT-116 colon): -89.6% (active)
growth (HCC-2998 colon): -82.4% (active)
growth (KM12 colon): -70.9% (active)

C=C(C)[C@@H]1CC[C@]2(C(=O)N3CCNCC3)CC[C@]3(C)[C@H](CC[C@@H]4[C@@]5(C)C/C(=C/c6ccncc6)C(=O)C(C)(C)[C@@H]5CC[C@]43C)[C@@H]12
growth (RPMI-8226 leukemia): 98.2%
growth (OVCAR-8 ovarian): 98.2%
growth (OVCAR-5 ovarian): 105%
growth (OVCAR-4 ovarian): 98.9%
growth (SK-OV-3 ovarian): 107%
growth (IGROV1 ovarian): 103%
growth (OVCAR-3 ovarian): 116%
growth (HS 578T breast): 98.4%
growth (NCI/ADR-RES ovarian): 109%
growth (T-47D breast): 102%
growth (BT-549 breast): 105%
growth (MDA-MB-435 melanoma): 105%
growth (SW-620 colon): 109%
growth (MCF7 breast): 79.7%
growth (HCT-116 colon): 102%
growth (HCC-2998 colon): 109%
growth (KM12 colon): 109%

Cc1ccc(S(=O)(=O)c2nc(-c3ccccc3)oc2S(C)(=O)=O)cc1
growth (RPMI-8226 leukemia): 8.94% (active)
growth (OVCAR-8 ovarian): 54.7%
growth (OVCAR-5 ovarian): 66%
growth (OVCAR-4 ovarian): 80.5%
growth (SK-OV-3 ovarian): 76.6%
growth (IGROV1 ovarian): 65.6%
growth (OVCAR-3 ovarian): -86.8% (active)
growth (HS 578T breast): 91.2%
growth (NCI/ADR-RES ovarian): 85.1%
growth (T-47D breast): -42.6% (active)
growth (BT-549 breast): 53.4%
growth (MDA-MB-435 melanoma): 59.4%
growth (SW-620 colon): -29.2% (active)
growth (MCF7 breast): 3.86% (active)
growth (HCT-116 colon): -61.8% (active)
growth (HCC-2998 colon): 97.4%
growth (KM12 colon): 76.4%

CCN(CC)c1ccc(C(=N)c2ccc(N(CC)CC)cc2)cc1
growth (RPMI-8226 leukemia): -32.1% (active)
growth (OVCAR-8 ovarian): -8.61% (active)
growth (OVCAR-5 ovarian): -22.1% (active)
growth (OVCAR-4 ovarian): 12.7%
growth (SK-OV-3 ovarian): -36.6% (active)
growth (IGROV1 ovarian): -24.8% (active)
growth (OVCAR-3 ovarian): -38.3% (active)
growth (HS 578T breast): -47.2% (active)
growth (NCI/ADR-RES ovarian): -49.9% (active)
growth (T-47D breast): -27.9% (active)
growth (BT-549 breast): 8.11% (active)
growth (MDA-MB-435 melanoma): -35.2% (active)
growth (SW-620 colon): -21% (active)
growth (MCF7 breast): -18.9% (active)
growth (HCT-116 colon): -60.1% (active)
growth (HCC-2998 colon): -74.5% (active)
growth (KM12 colon): -38.2% (active)

O=C(O)c1nc(-c2ccccc2)oc1N1CCOCC1
growth (RPMI-8226 leukemia): 107%
growth (OVCAR-8 ovarian): 98.4%
growth (OVCAR-5 ovarian): 93.2%
growth (OVCAR-4 ovarian): 108%
growth (SK-OV-3 ovarian): 92.7%
growth (IGROV1 ovarian): 98.2%
growth (OVCAR-3 ovarian): 105%
growth (HS 578T breast): 86.3%
growth (NCI/ADR-RES ovarian): 96.6%
growth (T-47D breast): 82.9%
growth (BT-549 breast): 97.5%
growth (MDA-MB-435 melanoma): 97.5%
growth (SW-620 colon): 96%
growth (MCF7 breast): 98.3%
growth (HCT-116 colon): 94.6%
growth (HCC-2998 colon): 105%
growth (KM12 colon): 88.9%

C=C[C@@H]1C[C@H](O)Cc2ccccc2N1
growth (RPMI-8226 leukemia): 89.9%
growth (OVCAR-8 ovarian): 103%
growth (OVCAR-5 ovarian): 106%
growth (OVCAR-4 ovarian): 113%
growth (SK-OV-3 ovarian): 114%
growth (IGROV1 ovarian): 124%
growth (OVCAR-3 ovarian): 125%
growth (HS 578T breast): 104%
growth (NCI/ADR-RES ovarian): 106%
growth (T-47D breast): 118%
growth (BT-549 breast): 113%
growth (MDA-MB-435 melanoma): 107%
growth (SW-620 colon): 105%
growth (MCF7 breast): 105%
growth (HCT-116 colon): 113%
growth (HCC-2998 colon): 99.6%
growth (KM12 colon): 109%

COC(=O)c1cccc2c1N(C)c1c(cccc1C(=O)OC)CC2
growth (RPMI-8226 leukemia): 90.5%
growth (OVCAR-8 ovarian): 113%
growth (OVCAR-5 ovarian): 98.7%
growth (OVCAR-4 ovarian): 112%
growth (SK-OV-3 ovarian): 110%
growth (IGROV1 ovarian): 108%
growth (OVCAR-3 ovarian): 102%
growth (HS 578T breast): 89.7%
growth (NCI/ADR-RES ovarian): 95.6%
growth (T-47D breast): 95.6%
growth (BT-549 breast): 112%
growth (MDA-MB-435 melanoma): 101%
growth (SW-620 colon): 105%
growth (MCF7 breast): 108%
growth (HCT-116 colon): 104%
growth (HCC-2998 colon): 97.4%
growth (KM12 colon): 101%
